Experiment [1] addresses Tyrosine-protein kinase Fyn (Homo sapiens) (UniProt P06241). Particulars: at 1 µM.
Experiment [2] deals with Tyrosine-protein kinase HCK (Homo sapiens) (UniProt P08631). Particulars: at 0.1 µM.
Experiment [3] shares this target. Particulars: at 1 µM.
The target of experiment [4] is Insulin-like growth factor 1 receptor (Homo sapiens) (UniProt P08069). As to conditions: at 0.1 µM.
For experiment [5] the target is unchanged. Particulars: at 1 µM.
Experiment [6] addresses Insulin receptor (Homo sapiens) (UniProt P06213). Particulars: at 0.1 µM.
Experiment [7] has the same target. As to conditions: at 1 µM.
For experiment [8], the target named is Insulin receptor-related protein (Homo sapiens) (UniProt P14616). As to conditions: at 0.1 µM.
Insulin receptor-related protein (Homo sapiens), sequence (P14616 27-742 limits assumed): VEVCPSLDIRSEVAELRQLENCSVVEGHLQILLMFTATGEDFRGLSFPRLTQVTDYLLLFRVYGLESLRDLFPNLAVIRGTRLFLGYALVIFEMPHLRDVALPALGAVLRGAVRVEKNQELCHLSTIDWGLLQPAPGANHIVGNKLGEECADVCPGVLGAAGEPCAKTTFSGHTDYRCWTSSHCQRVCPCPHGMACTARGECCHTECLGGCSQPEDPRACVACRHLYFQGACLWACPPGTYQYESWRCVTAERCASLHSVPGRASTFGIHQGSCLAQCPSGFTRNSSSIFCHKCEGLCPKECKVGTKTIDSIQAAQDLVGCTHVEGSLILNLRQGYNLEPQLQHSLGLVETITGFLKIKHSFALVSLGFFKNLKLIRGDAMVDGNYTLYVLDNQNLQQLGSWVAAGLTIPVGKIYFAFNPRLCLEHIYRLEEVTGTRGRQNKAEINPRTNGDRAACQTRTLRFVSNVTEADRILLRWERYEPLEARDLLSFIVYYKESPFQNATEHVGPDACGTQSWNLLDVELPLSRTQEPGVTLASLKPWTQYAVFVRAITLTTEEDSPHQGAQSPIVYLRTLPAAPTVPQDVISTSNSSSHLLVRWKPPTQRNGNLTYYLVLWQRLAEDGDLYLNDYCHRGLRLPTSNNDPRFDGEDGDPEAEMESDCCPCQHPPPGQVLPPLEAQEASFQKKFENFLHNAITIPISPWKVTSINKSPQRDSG
Insulin receptor-related protein (Homo sapiens), sequence (P14616 747-1297 limits assumed): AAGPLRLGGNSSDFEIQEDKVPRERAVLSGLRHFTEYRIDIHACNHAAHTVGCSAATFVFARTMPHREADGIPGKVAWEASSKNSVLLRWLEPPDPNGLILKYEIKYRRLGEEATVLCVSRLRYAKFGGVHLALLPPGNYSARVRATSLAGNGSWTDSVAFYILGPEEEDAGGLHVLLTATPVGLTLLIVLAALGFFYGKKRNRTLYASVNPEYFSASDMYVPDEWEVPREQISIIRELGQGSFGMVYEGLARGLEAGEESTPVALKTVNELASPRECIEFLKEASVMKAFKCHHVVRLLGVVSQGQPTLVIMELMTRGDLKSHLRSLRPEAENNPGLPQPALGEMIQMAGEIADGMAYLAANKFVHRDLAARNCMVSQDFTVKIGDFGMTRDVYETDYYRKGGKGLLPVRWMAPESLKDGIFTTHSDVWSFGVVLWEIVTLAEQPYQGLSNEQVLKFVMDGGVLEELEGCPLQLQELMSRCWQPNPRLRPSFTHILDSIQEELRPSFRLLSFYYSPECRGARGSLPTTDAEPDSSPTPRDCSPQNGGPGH
Experiment [9] has the same target. As to conditions: at 1 µM.
Experiment [10] has as its target T1, Tyrosine-protein kinase ITK/TSK (Homo sapiens) (UniProt Q08881).
T1 sequence (whole entry): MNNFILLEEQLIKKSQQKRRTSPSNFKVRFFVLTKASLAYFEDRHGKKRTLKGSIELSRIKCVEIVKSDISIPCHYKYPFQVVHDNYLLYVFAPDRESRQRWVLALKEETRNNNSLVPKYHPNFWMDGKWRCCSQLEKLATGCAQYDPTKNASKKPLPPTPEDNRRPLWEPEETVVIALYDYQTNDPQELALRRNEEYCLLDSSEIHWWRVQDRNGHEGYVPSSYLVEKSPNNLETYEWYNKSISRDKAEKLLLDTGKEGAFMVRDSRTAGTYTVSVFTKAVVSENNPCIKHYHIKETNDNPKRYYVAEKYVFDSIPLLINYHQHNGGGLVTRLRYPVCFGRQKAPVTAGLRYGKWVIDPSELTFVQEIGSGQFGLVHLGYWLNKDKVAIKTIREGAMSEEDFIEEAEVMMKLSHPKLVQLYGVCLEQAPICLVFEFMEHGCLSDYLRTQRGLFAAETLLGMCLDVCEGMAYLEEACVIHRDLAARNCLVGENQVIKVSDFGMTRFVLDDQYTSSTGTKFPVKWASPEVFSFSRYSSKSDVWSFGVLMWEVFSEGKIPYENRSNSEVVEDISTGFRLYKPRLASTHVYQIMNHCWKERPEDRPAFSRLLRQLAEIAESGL
Particulars: at 0.1 µM.

Experiment [11] concerns the target T1, Tyrosine-protein kinase ITK/TSK (Homo sapiens). As to conditions: at 1 µM.
For experiment [12], the target named is Tyrosine-protein kinase JAK1 (Homo sapiens) (UniProt P23458). As to conditions: at 0.1 µM.
Tyrosine-protein kinase JAK1 (Homo sapiens), sequence (P23458 whole entry): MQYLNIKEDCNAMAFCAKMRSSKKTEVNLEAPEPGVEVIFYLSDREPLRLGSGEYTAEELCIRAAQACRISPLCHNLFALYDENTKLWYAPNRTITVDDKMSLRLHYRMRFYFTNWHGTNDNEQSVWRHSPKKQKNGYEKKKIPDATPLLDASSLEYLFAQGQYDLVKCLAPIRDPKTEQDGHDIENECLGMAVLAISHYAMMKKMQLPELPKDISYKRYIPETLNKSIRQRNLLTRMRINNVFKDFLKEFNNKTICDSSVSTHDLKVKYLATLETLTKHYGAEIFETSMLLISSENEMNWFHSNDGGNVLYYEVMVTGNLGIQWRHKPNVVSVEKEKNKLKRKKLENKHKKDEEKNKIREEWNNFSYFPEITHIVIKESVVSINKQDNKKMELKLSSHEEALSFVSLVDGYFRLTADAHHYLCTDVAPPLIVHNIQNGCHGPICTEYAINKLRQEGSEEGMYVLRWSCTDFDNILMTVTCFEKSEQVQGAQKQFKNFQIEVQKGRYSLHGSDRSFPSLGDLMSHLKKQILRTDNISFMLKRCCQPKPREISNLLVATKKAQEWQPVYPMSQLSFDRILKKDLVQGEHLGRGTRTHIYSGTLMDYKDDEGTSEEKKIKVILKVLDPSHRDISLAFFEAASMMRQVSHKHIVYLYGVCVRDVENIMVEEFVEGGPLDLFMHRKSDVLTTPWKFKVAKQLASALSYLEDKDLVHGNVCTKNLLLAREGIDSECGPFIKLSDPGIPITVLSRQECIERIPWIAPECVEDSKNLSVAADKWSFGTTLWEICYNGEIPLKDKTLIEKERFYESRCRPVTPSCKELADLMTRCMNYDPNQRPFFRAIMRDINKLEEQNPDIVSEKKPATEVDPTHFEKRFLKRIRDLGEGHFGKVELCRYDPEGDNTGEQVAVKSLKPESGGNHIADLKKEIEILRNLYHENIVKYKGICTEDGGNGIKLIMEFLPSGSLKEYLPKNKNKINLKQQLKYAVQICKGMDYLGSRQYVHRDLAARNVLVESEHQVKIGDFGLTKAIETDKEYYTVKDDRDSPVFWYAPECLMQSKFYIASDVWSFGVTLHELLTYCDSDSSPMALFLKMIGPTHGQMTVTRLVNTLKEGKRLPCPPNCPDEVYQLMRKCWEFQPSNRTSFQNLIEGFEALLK
Experiment [13] has the same target. As to conditions: at 1 µM.
Experiment [14] addresses Tyrosine-protein kinase JAK2 (Homo sapiens) (UniProt O60674). Particulars: at 0.1 µM.
Experiment [15] has the same target. Particulars: at 1 µM.
Experiment [16] deals with T2, Tyrosine-protein kinase JAK3 (Homo sapiens) (UniProt P52333).
T2 sequence (whole entry): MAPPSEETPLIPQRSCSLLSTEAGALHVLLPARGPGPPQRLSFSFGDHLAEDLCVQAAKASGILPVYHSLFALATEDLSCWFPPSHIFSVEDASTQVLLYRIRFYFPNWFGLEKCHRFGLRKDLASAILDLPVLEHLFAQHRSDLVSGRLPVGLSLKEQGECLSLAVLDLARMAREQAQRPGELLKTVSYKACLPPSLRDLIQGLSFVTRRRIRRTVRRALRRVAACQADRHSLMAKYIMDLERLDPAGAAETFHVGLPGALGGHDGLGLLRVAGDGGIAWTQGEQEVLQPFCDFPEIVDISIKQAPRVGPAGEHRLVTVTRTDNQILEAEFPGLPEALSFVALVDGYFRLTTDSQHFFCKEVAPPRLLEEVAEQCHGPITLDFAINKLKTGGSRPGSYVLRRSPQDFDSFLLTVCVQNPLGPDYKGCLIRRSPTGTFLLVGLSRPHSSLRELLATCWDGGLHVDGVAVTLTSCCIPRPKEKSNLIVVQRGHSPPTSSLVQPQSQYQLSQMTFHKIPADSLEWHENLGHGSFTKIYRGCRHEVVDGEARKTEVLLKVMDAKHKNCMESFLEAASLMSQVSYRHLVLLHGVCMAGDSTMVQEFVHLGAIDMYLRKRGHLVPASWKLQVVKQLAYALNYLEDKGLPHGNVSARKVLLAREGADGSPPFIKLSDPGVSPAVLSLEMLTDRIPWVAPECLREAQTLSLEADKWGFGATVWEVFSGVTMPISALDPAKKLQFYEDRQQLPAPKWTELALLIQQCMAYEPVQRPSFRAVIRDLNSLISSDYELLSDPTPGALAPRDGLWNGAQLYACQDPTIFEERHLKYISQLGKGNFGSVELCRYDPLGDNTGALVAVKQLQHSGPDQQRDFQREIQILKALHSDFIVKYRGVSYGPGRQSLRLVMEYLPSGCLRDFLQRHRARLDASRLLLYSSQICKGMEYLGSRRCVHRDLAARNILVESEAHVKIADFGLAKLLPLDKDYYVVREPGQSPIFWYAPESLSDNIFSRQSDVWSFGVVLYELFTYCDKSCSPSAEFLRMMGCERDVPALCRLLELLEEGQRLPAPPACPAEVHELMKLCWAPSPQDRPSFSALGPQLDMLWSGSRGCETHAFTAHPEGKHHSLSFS
As to conditions: at 0.1 µM.

For experiment [17], the target named is T2, Tyrosine-protein kinase JAK3 (Homo sapiens). As to conditions: at 1 µM.
Experiment [18] concerns the target Vascular endothelial growth factor receptor 2 (Homo sapiens) (UniProt P35968). As to conditions: at 0.1 µM.
The target is the same in experiment [19]. Particulars: at 1 µM.
The target of experiment [20] is Mast/stem cell growth factor receptor Kit (Homo sapiens) (UniProt P10721). Particulars: at 0.1 µM.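 Also: values are mean inhibition of KIT, from the GSK PKIS dataset.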

Insulin-like growth factor 1 receptor (Homo sapiens), sequence (P08069 31-736 limits assumed): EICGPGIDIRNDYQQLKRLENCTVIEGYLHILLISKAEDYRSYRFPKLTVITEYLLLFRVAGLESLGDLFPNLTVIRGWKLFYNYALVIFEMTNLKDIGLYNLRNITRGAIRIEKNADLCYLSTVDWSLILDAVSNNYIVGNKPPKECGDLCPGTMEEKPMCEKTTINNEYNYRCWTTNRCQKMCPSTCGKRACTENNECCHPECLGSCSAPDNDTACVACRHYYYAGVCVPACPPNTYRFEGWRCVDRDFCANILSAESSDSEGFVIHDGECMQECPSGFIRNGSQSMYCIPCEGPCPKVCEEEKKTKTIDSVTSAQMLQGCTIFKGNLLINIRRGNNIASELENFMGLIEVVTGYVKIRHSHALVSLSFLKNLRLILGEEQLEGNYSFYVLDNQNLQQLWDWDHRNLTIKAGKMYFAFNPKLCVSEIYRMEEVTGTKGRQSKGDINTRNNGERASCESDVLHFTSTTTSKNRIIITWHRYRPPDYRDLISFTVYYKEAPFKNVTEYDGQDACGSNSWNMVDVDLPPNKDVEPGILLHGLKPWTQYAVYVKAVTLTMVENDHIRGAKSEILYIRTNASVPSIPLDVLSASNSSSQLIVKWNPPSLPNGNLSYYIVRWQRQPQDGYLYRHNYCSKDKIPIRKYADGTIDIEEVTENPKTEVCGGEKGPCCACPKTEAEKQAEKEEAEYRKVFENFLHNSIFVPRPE
Insulin-like growth factor 1 receptor (Homo sapiens), sequence (P08069 741-1367 limits assumed): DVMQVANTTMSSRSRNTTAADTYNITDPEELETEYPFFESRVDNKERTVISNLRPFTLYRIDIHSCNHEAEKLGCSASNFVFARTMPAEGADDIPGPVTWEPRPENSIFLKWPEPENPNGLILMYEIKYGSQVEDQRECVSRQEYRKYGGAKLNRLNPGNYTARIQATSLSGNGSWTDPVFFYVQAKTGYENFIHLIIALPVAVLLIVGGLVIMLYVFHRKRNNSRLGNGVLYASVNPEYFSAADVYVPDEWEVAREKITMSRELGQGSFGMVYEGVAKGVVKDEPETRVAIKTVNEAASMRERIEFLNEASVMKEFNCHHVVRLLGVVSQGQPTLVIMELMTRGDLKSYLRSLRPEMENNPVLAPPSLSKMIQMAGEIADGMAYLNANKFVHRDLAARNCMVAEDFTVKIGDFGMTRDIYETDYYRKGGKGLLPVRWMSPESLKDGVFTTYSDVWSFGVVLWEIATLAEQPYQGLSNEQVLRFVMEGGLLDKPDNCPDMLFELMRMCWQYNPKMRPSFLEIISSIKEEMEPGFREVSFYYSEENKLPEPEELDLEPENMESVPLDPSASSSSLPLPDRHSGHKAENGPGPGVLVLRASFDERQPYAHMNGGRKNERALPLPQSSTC
Tyrosine-protein kinase JAK2 (Homo sapiens), sequence (O60674 whole entry): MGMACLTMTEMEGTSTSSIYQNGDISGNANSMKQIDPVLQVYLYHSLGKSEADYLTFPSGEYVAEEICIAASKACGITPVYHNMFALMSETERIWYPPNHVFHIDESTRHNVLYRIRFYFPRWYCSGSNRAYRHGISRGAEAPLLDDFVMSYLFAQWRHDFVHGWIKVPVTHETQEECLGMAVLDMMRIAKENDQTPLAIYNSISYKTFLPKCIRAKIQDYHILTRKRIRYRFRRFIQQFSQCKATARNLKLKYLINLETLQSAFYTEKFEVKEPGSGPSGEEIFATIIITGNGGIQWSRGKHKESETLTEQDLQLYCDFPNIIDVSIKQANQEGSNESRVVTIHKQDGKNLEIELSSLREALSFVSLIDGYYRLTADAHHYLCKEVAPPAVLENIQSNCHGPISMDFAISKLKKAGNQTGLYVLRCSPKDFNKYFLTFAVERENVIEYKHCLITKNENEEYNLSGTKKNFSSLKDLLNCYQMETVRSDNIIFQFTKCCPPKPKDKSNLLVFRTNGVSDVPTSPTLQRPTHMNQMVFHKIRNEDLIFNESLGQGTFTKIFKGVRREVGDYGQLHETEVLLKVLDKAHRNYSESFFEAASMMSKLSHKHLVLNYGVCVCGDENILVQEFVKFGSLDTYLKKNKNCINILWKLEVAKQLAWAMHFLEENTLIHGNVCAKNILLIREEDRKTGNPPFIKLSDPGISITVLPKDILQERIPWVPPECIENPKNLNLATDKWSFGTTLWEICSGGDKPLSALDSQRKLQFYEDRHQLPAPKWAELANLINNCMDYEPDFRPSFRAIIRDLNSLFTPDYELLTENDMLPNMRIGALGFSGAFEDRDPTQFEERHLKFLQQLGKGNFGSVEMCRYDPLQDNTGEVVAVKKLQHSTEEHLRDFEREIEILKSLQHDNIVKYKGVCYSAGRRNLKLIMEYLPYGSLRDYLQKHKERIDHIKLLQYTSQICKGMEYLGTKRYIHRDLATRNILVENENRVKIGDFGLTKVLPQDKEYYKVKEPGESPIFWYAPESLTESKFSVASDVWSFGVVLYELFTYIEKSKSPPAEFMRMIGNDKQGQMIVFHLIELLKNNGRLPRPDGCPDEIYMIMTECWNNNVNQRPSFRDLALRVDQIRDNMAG

Turning to `COc1cc2ncnc(Nc3ccc(C)c(O)c3)c2cc1OC`, the inhibition in [1] stood at 56.2%; in [2] it was 44.9%; in [3], 75.1%; in experiment [4] it was 12.2%; in [5] it was 11%; in [6], 5.04%. Further, the inhibition in experiment [7] came out at 6.96%; in experiment [8], 2.18%; in experiment [9] it was 3.05%; in experiment [10], 1.63%; in [11] it was 1.28%; in experiment [12], 1.62%. Besides, the inhibition is 12.6% in [13]; 1.49% in experiment [14]; 0.53% in [15]; -1.17% in [16]; 2.14% in experiment [17]; 75.4% in [18]. The figures for the inhibition in experiment [19] and in [20] were 72% and 9.08%, respectively.

Take `COc1ccc(-c2nn3ncccc3c2-c2ccnc(Nc3cccc(C(F)(F)F)c3)n2)cc1`: the inhibition in experiment [1] is 7.59%; in experiment [2], 4.3%; in experiment [3] it was 8.02%; in [4] it was -1.5%; in experiment [5], 0.2%; in [6], 0.4%. Also, the inhibition is 2.59% in experiment [7]; 1.52% in experiment [8]; 1.54% in [9]; 0.45% in experiment [10]; 1.39% in experiment [11]; 2.27% in experiment [12]. In addition, the inhibition in experiment [13] is 3.13%; in [14], 0.53%; in [15], 0.47%; in experiment [16], -3.85%; in experiment [17] it was -0.01%; in [18], 3.64%. Also, the inhibition in experiment [19] came out at 11.1%; in experiment [20], 3.46%.

As to `COc1cc(/C=N/Nc2ncnc3c2cnn3C(C)C)ccc1O`, the inhibition in experiment [1] worked out at 40.2%; in experiment [2] it was 7.16%; in experiment [3], 32.6%; in experiment [4] it was 9.1%; in [5], 7.79%; in experiment [6], 2.75%. The inhibition in experiment [7] is 2.59%; in experiment [8] it was -1.25%; in [9], 2.79%; in [10], 1.18%; in experiment [11], 5%; in experiment [12] it was 2.44%. Besides, the inhibition came to 14.2% in [13]; 0.62% in [14]; 0.55% in experiment [15]; 0.75% in [16]; 3.25% in experiment [17]; 4.03% in [18]. The inhibition in experiment [19] was found to be 19.8%; in experiment [20] it was 8.94%.

Consider `Cc1cc(-c2ccccn2)cc(C)c1/C=C/c1cncc(-c2nn[nH]n2)c1`, for which the inhibition came to 9.92% in [1]; 7.16% in [2]; 17.3% in experiment [3]; 16.5% in [4]; 10.9% in experiment [5]; 5.7% in experiment [6]. Besides, the inhibition in experiment [7] came out at 5.57%; in [8] it was 0.66%; in experiment [9], 2.24%; in experiment [10], 0.82%; in experiment [11], 0.66%; in experiment [12], 4.47%. The inhibition worked out at 3.3% in [13]; 2.08% in [14]; 2.43% in [15]; 0.16% in [16]; 0.72% in experiment [17]; 3.45% in [18]. For the same compound, the inhibition came out at 14.2% in experiment [19] and 4.89% in [20].

Turning to `CN(c1ccc(NC(=O)Nc2ccc(OC(F)(F)F)cc2)cc1)c1ccnc(Nc2cccc(S(N)(=O)=O)c2)n1`, the inhibition was 53.5% in experiment [1]; 25.2% in [2]; 77.3% in experiment [3]; -1.04% in [4]; 0.46% in experiment [5]; 1.9% in [6]. Besides, the inhibition in [7] is 2.39%; in experiment [8], 0.67%; in [9], 3.26%; in experiment [10] it was 10.6%; in experiment [11] it was 67.3%; in experiment [12], 2.28%. Further, the inhibition is 12.8% in experiment [13]; 0.3% in experiment [14]; 1.31% in experiment [15]; -2.38% in experiment [16]; -1.69% in experiment [17]; 78.8% in experiment [18]. For the same compound, the inhibition in experiment [19] came to 99.6%; in experiment [20], 37.5%.

As for `COc1cc2ncn(-c3cc(OCc4ccccc4S(C)(=O)=O)c(C#N)s3)c2cc1OC`, the inhibition in experiment [1] amounted to 76.8%; in experiment [2], 16.2%; in experiment [3], 61.8%; in experiment [4] it was 4.3%; in experiment [5] it was 5.83%; in experiment [6], 5.14%. The inhibition in [7] is 5.1%; in experiment [8], 3.69%; in experiment [9] it was 3.13%; in [10] it was 2.84%; in experiment [11] it was 11.5%; in experiment [12], 3.78%. Further, the inhibition is 5.39% in experiment [13]; 2.72% in experiment [14]; 29.4% in experiment [15]; 5.19% in [16]; 55% in [17]; 25.6% in experiment [18]. Further, the values for the inhibition in experiment [19] and in [20] were 67.3% and 5.42%, respectively.

With `Cc1ccc(O)cc1Nc1ccnc2ccc(S(C)(=O)=O)cc12`, the inhibition was determined as 94.1% in experiment [1]; 87.2% in [2]; 89.9% in experiment [3]; 4.41% in experiment [4]; 3.85% in experiment [5]; 6.63% in experiment [6]. Moreover, the inhibition was found to be 8.39% in experiment [7]; 3.29% in experiment [8]; 3.19% in experiment [9]; 1.1% in experiment [10]; 1.21% in experiment [11]; 3.67% in experiment [12]. The inhibition in experiment [13] was 11.8%; in experiment [14], 1.33%; in experiment [15] it was 2.12%; in experiment [16] it was -1.23%; in experiment [17], 0.26%; in experiment [18] it was 70.1%. For the same compound, the inhibition was found to be 71.1% in experiment [19] and 13.2% in [20].

What is called inhibition is the change of the read-out against control, counted positive when it falls.

For the origin of these results see ChEMBL document CHEMBL1961873, “Compounds: GSK PKIS; Assays: Nanosyn kinase panel” (2012).
